Over roughly 59,000 sequences, the read-out has its median near -0.00055; the lowest 2% begin near -2. This excerpt belongs to a sample that is enriched for the lowest values.

The assay is described as follows: Identification of proteins required for the processing of the EWS-FLI1 nascent transcript.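 Further: robust z of luciferase light less the median z of siRNAs with the same seed.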 The settings on record: TC32 Ewing sarcoma NR0B1-luc vs CMV-luc (EWS-FLI1 target promoter against control promoter), 48 h; screened at 20 nM (by protocol). In short, it runs like this: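 Readout: OneGlo luminescence, 48 h post-transfection, TC32-NR0B1-luc vs TC32-CMV-luc in parallel. siRNA 20 nM final, RNAiMax lipid, 600 cells/well; z-score-MAD transformed, then seed-adjusted.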
For the sequence UUCUGUCCAAUUGUCGCUG against JTB, the seed-corrected z-score amounted to -0.0311.

For the sequence UCAGGAUCAAGCAUGUUCC against LOC645177, the seed-corrected z-score is -0.115.

For UUCUGAGUAAUCUACAAUG against RHOT1, the seed-corrected z-score was 0.1.

UUCUUGACUAUCUUCAUCU against CBX4 had a seed-corrected z-score of -0.275.

For AACGUGUCACCACAUAUGG against MAPK10, the seed-corrected z-score was -2.05.

For UCAAGCUUCACUUUCUUCC against DNAJC17, the seed-corrected z-score turned out to be 1.06.

UAGUUAAUGGAGUAACUCC against KDM5C showed a seed-corrected z-score of -0.0641.

In the case of UAACGAGAAAGACGGAUGC against CEP104, the seed-corrected z-score is -0.248.

Sequence UGACUAAUAAGAAUGCCCG against SLC2A2 displayed a seed-corrected z-score of -0.863.

In turn, UAGGUUUUCUUCGUUGUCC against MIR503HG came in with a seed-corrected z-score of 0.872.

On to UAGUUGUCGGUAUCUGUCC against CSPP1, for which the seed-corrected z-score is -2.38.

AUCCGGAUCAUCGAGUCUG against ATP1B4 showed a seed-corrected z-score of -0.782.

Sequence AGCAUCUUGACAUUCAUCU against MYL4 displayed a seed-corrected z-score of -0.225.

As to UCCCGGAAAGCCUUCAUGG against INF2, the seed-corrected z-score was -0.589.

The sequence UUUCCAAUAUUUGAAGGUG against IFNK returned a seed-corrected z-score of -0.532.

UAUUCAGCAUUCUCUAUCU against DDAH2 gave a seed-corrected z-score of -0.379.

Take UGUUGCAUUCUUGUCAUCC against CRAMP1: the seed-corrected z-score is -0.303.

On to UUAGGUUCAACAUCCACAA against SNRPD1, for which the seed-corrected z-score was -2.57.

Sequence UUCUUCUUAGAUUUAUGCC against RPL3 registered a seed-corrected z-score of -2.09.

UCAUUGUCUUCUAUCAAUC against FYN yielded a seed-corrected z-score of -0.739.

For the sequence UUCUGGAUCCCAAAUAGUG against ARHGAP19, the seed-corrected z-score was determined as 0.0206.

With UGAGGUUAAAGUGAGUAGC against VIT, the seed-corrected z-score is -0.117.

UUUCUUACACCAUGAGACG against INTS4 showed a seed-corrected z-score of -0.309.

In the case of UAAAGUAAAGAUGUCUUCC against NPIPA1, the seed-corrected z-score amounted to 0.0914.

As for AUAGGGAUCUGAAAGUCCG against SYT4, the seed-corrected z-score was 0.582.

Turning to UCCGGUCAAACUUAGUGCC against AQR, the seed-corrected z-score was -3.37.

As to AACGAAAUAAAAGCUGUCC against CFAP69, the seed-corrected z-score is -0.411.

On to UAUCGAACCAACCAGCAUC against MFSD4A, for which the seed-corrected z-score was found to be 1.1.

For UUCGAUGAACUUCUUUUGC against BROX, the seed-corrected z-score amounted to 1.04.

UCCCGGGACAGCAUGUAGU against USP17L9P showed a seed-corrected z-score of 0.146.

Regarding CAAUACUCCAGCAUCAGGC against OPA3, the seed-corrected z-score is -2.35.

For UACAAGAAUAGUCACAAUG against OR5H1, the seed-corrected z-score turned out to be 0.319.

UCUGUAUCAAUGAUUAAAC against ICE2 gave a seed-corrected z-score of 0.6.

Sequence UUUGUUAGUCAGGUAUUCC against CCDC121 had a seed-corrected z-score of 2.03.

Sequence UGGGUAUGUAGUAAUCUCG against ADGB returned a seed-corrected z-score of -3.05.

For AGACUGUAAAAGAUCUGUG against CCDC106, the seed-corrected z-score is -0.709.

In the case of AAUCGUACACUCUCCGUAG against CHST2, the seed-corrected z-score was -1.01.

UCACUUAGCAGGCUCUCUG against DDIT4L yielded a seed-corrected z-score of -0.677.

As for ACCGUUAAACUUGUAAUCG against ZFYVE9, the seed-corrected z-score came out at 0.0151.

Take AUAGAUGCGAUCUAUGAGC against TRE17: the seed-corrected z-score stood at 0.156.

In turn, UGGUUGUACGCGAUGUCCG against FZD1 displayed a seed-corrected z-score of -3.54.

UGCUGCAAGAGGUUAUUCC against HAS1: the seed-corrected z-score was 0.441.

In turn, UAAUUGUCAGCUGAUUGUC against CDC6 registered a seed-corrected z-score of -0.689.

Sequence UCACCGUUCCAUUCAAGUC against IKBKB yielded a seed-corrected z-score of 0.0239.

On to UUUGGGAAAGUAGCUAUCA against LINC01124, for which the seed-corrected z-score was -2.24.

Sequence AUUGGAGCAAGACUUUUAG against BDKRB1 registered a seed-corrected z-score of -0.291.

Sequence UUCAGCUAUAAAGUAAAGC against IL18 came in with a seed-corrected z-score of -13.

On to AAGGCUCCAAUGAUAAGUG against NRG4, for which the seed-corrected z-score is -0.154.

UCGCUUUCCUCCAGGGUAC against GNRH2 yielded a seed-corrected z-score of -0.382.

In turn, AAAGCUGCGUCUUGUCUCG against LDLRAD2 had a seed-corrected z-score of -3.83.

Take UAAGAACCCACAGUAUUGA against FBLN2: the seed-corrected z-score was 0.31.

Sequence UAAAUAAUAUUGCACAUAC against FAM228A returned a seed-corrected z-score of 0.618.

Sequence UUGAAUUUAAGAGAAAGGA against NPR3 had a seed-corrected z-score of 0.283.

AUAGUCAGCUGUGCUCUGC against FLJ16423: the seed-corrected z-score was -0.343.

For the sequence UUAGCAUGCAAAAUCGCCC against CWC22, the seed-corrected z-score was -3.73.

Consider UAGGGUGAGUCAAUAAUGG against CSTF2T, for which the seed-corrected z-score was -0.0525.

Regarding AUCUUUAUCAUUGGGCAGG against SCAF1, the seed-corrected z-score is -0.941.

In the case of UUAUAAAUCCCUUUCACCG against CASP9, the seed-corrected z-score was -0.324.

As for UAUGUCUUUCAGACUGACC against RPTN, the seed-corrected z-score is -1.

With UUUCGGCACUGCAAAGUCG against ATP10A, the seed-corrected z-score worked out at 0.235.

In turn, UCCUGCUUCAUAUCUUCUG against C19orf66 showed a seed-corrected z-score of -3.54.

UUACUGAGGAAGUUUCUUU against CD99L2: the seed-corrected z-score was -0.781.

For UCCCUGGUAAAGUAUAGUC against EGFEM1P, the seed-corrected z-score was -1.34.

On to UUUCCGUCUGUCUUCUUCC against DCAF4, for which the seed-corrected z-score amounted to 0.00663.

For the sequence UUACUAAAGACUGACAACC against ZNF208, the seed-corrected z-score is -0.0968.

UACUGCUUCGUAUCUGUCC against PIH1D2 displayed a seed-corrected z-score of -2.13.

With AUAGGACUGACAGUGUUCA against STAC3, the seed-corrected z-score was 1.13.

Take UUUCAUUCGGUGAAAGUCC against MTFR1L: the seed-corrected z-score was -0.547.

In turn, UAAUUCACUAACUUCAAGC against SLC37A3 came in with a seed-corrected z-score of 0.139.

UGGGUGUCCAUUCUCGAGC against PPP1R18 had a seed-corrected z-score of 1.72.

The sequence UUUUGGGUGUGGACCUUGC against NPFF showed a seed-corrected z-score of 0.585.

ACAGUGGAAACCUCACUUC against FOXP3 displayed a seed-corrected z-score of 0.0552.

Sequence AUUCUUAUCCAUCCGAUCC against CTTN had a seed-corrected z-score of -0.272.

In the case of UCAUUUUACCUCUUCCAUC against GADL1, the seed-corrected z-score was 0.676.

For UCUGCUUCACCAGUUACUC against HNRNPH1, the seed-corrected z-score is -2.08.

In turn, UGAUAAACCACAGCAACUC against TYMS displayed a seed-corrected z-score of 1.01.

Sequence UUUGAUACCUCCUUUACCC against HELB came in with a seed-corrected z-score of 0.388.

Sequence UCUCUGCUAACGAUAACUC against PIWIL1 registered a seed-corrected z-score of -0.0232.

UAACCUGCUCAAAAGAAUG against ACSL6 yielded a seed-corrected z-score of 0.714.

UAAAGUACAGCUCGGUUUG against OOSP2 showed a seed-corrected z-score of 0.436.

On to UUUGUUGAAGGUUUCACUG against ZMYND15, for which the seed-corrected z-score is 1.4.

The sequence UCGAUAGUCAUCAAAGAUC against VWC2L showed a seed-corrected z-score of -2.99.

In the case of UACUGGUAAAAGGUGUUCC against C6orf58, the seed-corrected z-score was found to be 0.5.

With UUCUGCUUUGCAUAUCUCC against POU5F1, the seed-corrected z-score is -2.72.

Regarding UGAACAGUCGCCGCUCUCU against ZNF418, the seed-corrected z-score is 0.482.
